Measurements as given in PMC7826789 (International Journal of Molecular Sciences, 2021).

Test system: TYRO3
Conditions: Compound Concentration (nM):1000
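Note: KINOMEscan scanMAX binding as percent activity remaining versus control; lower means stronger binding.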

Row | Compound | Percent Control [%]
1 | COc1cc(N2CCN(C(C)C)CC2)ccc1Nc1nc(Nc2ccc(F)cc2C(=O)NC[C@@H](O)CO)c2cc[nH]c2n1 [GSK1392956A] | 74
2 | Nc1ncnc2occ(-c3ccc(NC(=O)Nc4cc(C(F)(F)F)ccc4F)cc3)c12 [GW770249X] | 100
3 | NS(=O)(=O)c1ccc(N/N=C2\C(=O)Nc3ccc(C(=O)NCc4ccncc4)cc32)cc1 [GW300657X] | 80
4 | COc1cccc(-c2c[nH]c3c(N/N=C/c4ccncc4)ncnc23)c1 [GW814408X] | 100
5 | COc1ccc2c(-c3ccnc(Nc4cccc(OC(F)(F)F)c4)n3)cnn2n1 [GW810372X] | 100
6 | CCS(=O)(=O)c1ccc(OC)c(Nc2ncc(-c3cccc(OC)c3)o2)c1 [GW580509X] | 100
7 | Cl.O=C(Nc1ccc(Oc2ccc3[nH]c(NC(=O)c4ccco4)nc3c2)cc1)Nc1cc(C(F)(F)F)ccc1F [GW683134A] | 71
8 | CCn1c(-c2nonc2N)nc2c(C#CC(C)(C)O)nc(OCCNC)cc21.Cl [GSK949675] | 100
9 | COc1cccc(-n2ncc3c(N/N=C/c4ccncc4)ncnc32)c1 [GW784752X] | 74
10 | COc1ccccc1-c1cc(/C=C2\C(=O)Nc3ncc(Br)cc32)cc(Br)c1O [GW442130X] | 100
11 | Cl.O=C(O[C@H]1CN[C@H](C#Cc2cc3ncnc(Nc4ccc5c(cnn5Cc5ccccc5)c4)c3s2)C1)N1CCOCC1 [GSK200398A] | 100
12 | COc1cc2ncn(-c3cc(O[C@H](C)c4ccccc4Cl)c(C(N)=O)s3)c2cc1OC [GSK237701A] | 100
